In PubChem BioAssay (Tox21):
Results filed as inconclusive are left out. Entries that show only a call come without a potency. Active and inactive are the calls of the source. Unless noted, calls follow the shape of the dose curve; as a rule, active = well fitted curve in the direction sought with a large enough effect in the repeat runs; inconclusive = weak or mixed curves; inactive = no such curve, though single readings can be large; an effect the other way counts as inactive or inconclusive.

Tests used:
[1] = qHTS assay for small molecule agonists of the p53 signaling pathway (AID 651631; calls by dose curve; also: nearly all actives have a fitted effect of over 15% in size)
Outline: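 Quantitative high-throughput format: 4,000 p53RE-bla HCT-116 cells/well, 5 h pre-incubation, 16 h compound exposure at 37 °C, 2 h room-temperature substrate step, fluorescence intensity measured.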

[2] = qHTS assay for small molecules that induce genotoxicity in human embryonic kidney cells expressing luciferase-tagged ATAD5 (AID 651632); also: nearly all actives have a fitted effect of over 15% in size
Outline: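 Test compounds were delivered by pin tool onto HEK293T reporter cells (2,000/well) expressing ATAD5 fused to luciferase. After 16 hr at 37C, 5% CO2, Amplite was added for 30 min at room temperature and luminescence was measured.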

[3] = qHTS assay for small molecule agonists of the p53 signaling pathway - cell viability (AID 651633; calls by dose curve;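 also: p53RE-bla HCT reporter cells with a stable beta-lactamase p53 reporter; series mostly up to about 83 µM; nearly all actives have a fitted effect of over 30% in size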)
Outline: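 p53RE-bla cells were treated with compound for 16 hours at 37 C. Cytotoxicity was then measured as CellTiter-Glo luminescence after 30 min at room temperature.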

[4] = qHTS assay for small molecules that induce genotoxicity in human embryonic kidney cells expressing luciferase-tagged ATAD5 - cell viability (AID 651634; calls by dose curve; also: nearly all actives have a fitted effect of over 25% in size)
Outline: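 Quantitative high-throughput format. HEK293T cells expressing ATAD5 fused to luciferase were plated at 2,000 cells/well and treated 15.5 hr with compound versus DMSO. Viability was determined by fluorescent live-cell protease substrate, 30 min at 37C.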

[5] = qHTS assay for small molecule disruptors of the mitochondrial membrane potential - cell viability (AID 720634; calls by dose curve;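 also: human HepG2 liver cancer cells; series mostly up to about 83 µM; nearly all actives have a fitted effect of over 20% in size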)
Outline: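 Same-well counter-screen: following the MMP dye addition, CellTiter-Glo was added to 1 hr compound-treated HepG2 cells and luminescence read after 30 min at room temperature.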

[6] = qHTS assay for small molecule disruptors of the mitochondrial membrane potential (AID 720635); also: potency is read from the fitted curve at half-maximal effect
Outline: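 HepG2 cells exposed to compound 1 hr at 37C, then Mito-MPS dye 30 min. Ratio read of aggregate (540/590 nm) versus monomer (490/535 nm) fluorescence.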

[7] = qHTS assay to test for compound auto fluorescence at 590 nm (red) in HepG2 cells (AID 720674)
Outline: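 HepG2 cells, 2,000 per well in MEM with 10% FBS, attached overnight at 37 C, then got 23 nL compound or DMSO. After 1 hr at 37 C, 5% CO2, red fluorescence was read at 540/590 nm against Rose Bengal sodium as reference.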

[8] = qHTS assay to test for compound auto fluorescence at 535 nm (green) in HepG2 cells (AID 720675)
[9] = qHTS assay to test for compound auto fluorescence at 590 nm (red) in HEK293 cells (AID 720679)
Outline: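 Red autofluorescence, HEK293 cells: 2,000 cells/well; attach 4-5 hr 37C; add 23 nL cpd or DMSO; incubate o/n 37C 5% CO2; read Ex540/Em590; Rose Bengal sodium reference.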

[10] = qHTS assay to test for compound auto fluorescence at 535 nm (green) in HEK293 cells (AID 720680)
[11] = qHTS assay to test for compound auto fluorescence at 535 nm (green) in HEK293 cell free culture (AID 720682)
Outline: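 Measurement is a direct plate read of green fluorescence (485 nm in, 535 nm out) after compound addition to serum-supplemented DMEM lacking cells, with fluorescein used to express intensities.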

[12] = qHTS assay to test for compound auto fluorescence at 590 nm (red) in HEK293 cell free culture (AID 720683)
Outline: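 Cell-free wells of DMEM with 10% FBS received compound, and intrinsic fluorescence was read at excitation/emission 540/590 nm. Values expressed as equivalence to Rose Bengal sodium.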

[13] = qHTS assay to test for compound auto fluorescence at 590 nm (red) in HepG2 cell free culture (AID 720684)
Outline: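 Auto fluorescence equivalency versus Rose Bengal sodium, red channel Ex/Em 540/590 nm; compounds in cell-free MEM/10% FBS; DMSO vehicle control.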

[14] = qHTS assay to test for compound auto fluorescence at 460 nm (blue) in HepG2 cell free culture (AID 720685)
Outline: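 Cell-free plates of MEM plus 10% FBS received 23 nL compound or DMSO vehicle; blue-channel (405/460 nm) intensity scored against triamterene as reference fluorophore.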

[15] = qHTS assay to test for compound auto fluorescence at 535 nm (green) in HepG2 cell free culture (AID 720686)
[16] = qHTS assay to test for compound auto fluorescence at 460 nm (blue) in HepG2 cells (AID 720687)
Outline: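 HepG2 cells in MEM with 10% FBS, attached overnight at 37 C, were exposed to compound or DMSO for 1 hr at 37 C, 5% CO2. Blue fluorescence was read at 405/460 nm, with triamterene as reference fluorophore.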

[17] = molecular target: Glucocorticoid receptor (Homo sapiens) (UniProt P04150); experiment: qHTS assay to identify small molecule agonists of the glucocorticoid receptor (GR) signaling pathway (AID 720691; active = well fitted activation curve with a large enough effect in the signal ratio in the repeat runs, not every such curve was filed as active; the % refers to the signal ratio)
Outline: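 A HeLa cervical cancer line expressing GR and a glucocorticoid response element-driven beta-lactamase gene is treated with compounds for 18 h; LiveBLAzer B/G FRET substrate is then applied and fluorescence read.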

[18] = molecular target: Glucocorticoid receptor (Homo sapiens) (UniProt P04150); experiment: qHTS assay to identify small molecule antagonists of the glucocorticoid receptor (GR) signaling pathway (AID 720692; active = well fitted inhibition curve with a large enough effect in the signal ratio in the repeat runs, not every such curve was filed as active; the % refers to the signal ratio)
Outline: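 GRE-bla HeLa line, dex-stimulated (5 nM final). Compound exposure 18 h, 37 C. Beta-lactamase FRET read after 2 h RT substrate.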

[19] = qHTS assay to test for compound auto fluorescence at 460 nm (blue) in HEK293 cells (AID 720678)
Outline: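 Intrinsic compound fluorescence is recorded in live HEK293 cultures after overnight incubation at 37C, 5% CO2, using excitation 405 nm and emission 460 nm. Values are referenced to triamterene.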

[20] = qHTS assay to test for compound auto fluorescence at 460 nm (blue) in HEK293 cell free culture (AID 720681)
Outline: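 Compounds were added to cell-free DMEM with 10% FBS and fluorescence read directly. The blue channel used 405 nm excitation and 460 nm emission, with triamterene as the reference fluorophore.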

Glucocorticoid receptor (Homo sapiens), sequence (P04150 whole entry, looked up): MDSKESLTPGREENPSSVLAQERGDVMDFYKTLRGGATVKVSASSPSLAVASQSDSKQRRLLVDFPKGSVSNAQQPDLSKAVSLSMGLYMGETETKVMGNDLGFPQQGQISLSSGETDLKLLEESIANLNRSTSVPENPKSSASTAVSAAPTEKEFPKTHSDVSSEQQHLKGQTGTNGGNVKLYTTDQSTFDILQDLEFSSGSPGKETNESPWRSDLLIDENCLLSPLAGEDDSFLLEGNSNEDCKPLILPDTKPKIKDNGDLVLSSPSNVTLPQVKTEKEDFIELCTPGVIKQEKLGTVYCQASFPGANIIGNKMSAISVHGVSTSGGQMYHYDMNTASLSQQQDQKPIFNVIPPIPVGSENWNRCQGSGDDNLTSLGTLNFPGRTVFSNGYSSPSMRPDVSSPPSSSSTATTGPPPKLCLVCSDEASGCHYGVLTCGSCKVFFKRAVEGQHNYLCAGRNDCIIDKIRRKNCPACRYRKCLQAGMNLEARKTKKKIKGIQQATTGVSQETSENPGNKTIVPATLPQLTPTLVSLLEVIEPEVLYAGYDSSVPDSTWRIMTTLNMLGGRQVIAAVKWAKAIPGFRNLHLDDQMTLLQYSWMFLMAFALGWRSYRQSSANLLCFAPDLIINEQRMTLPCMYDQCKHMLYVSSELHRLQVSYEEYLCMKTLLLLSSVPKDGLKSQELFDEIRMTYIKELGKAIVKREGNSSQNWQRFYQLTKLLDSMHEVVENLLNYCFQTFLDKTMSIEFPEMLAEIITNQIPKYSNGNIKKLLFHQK

CCCCCCC1CCOC1=O (stereo not given)
Potency [1]: inactive | outcome [2]: inactive | Potency [3]: inactive | Potency [4]: inactive | Potency [5]: inactive | Potency [6]: inactive | outcome [7]: inactive | outcome [8]: inactive | outcome [9]: inactive | outcome [10]: inactive | outcome [11]: inactive | outcome [12]: inactive | outcome [13]: inactive | outcome [14]: inactive | outcome [15]: inactive | outcome [16]: inactive | Potency [17]: inactive | Potency [18]: inactive

CC(C)(C)NC[C@H](O)c1ccc(O)cc1Cl
Potency [1]: inactive | outcome [2]: inactive | Potency [3]: inactive | Potency [4]: inactive | Potency [5]: inactive | Potency [6]: inactive | outcome [7]: inactive | outcome [8]: inactive | outcome [19]: inactive | outcome [9]: inactive | outcome [10]: inactive | outcome [20]: inactive | outcome [11]: inactive | outcome [12]: inactive | outcome [13]: inactive | outcome [14]: inactive | outcome [15]: inactive | outcome [16]: inactive

COP(=O)(O)OC
Potency [1]: inactive | outcome [2]: inactive | Potency [3]: inactive | Potency [4]: inactive | Potency [5]: inactive | Potency [6]: inactive | outcome [7]: inactive | outcome [8]: inactive | outcome [19]: inactive | outcome [9]: inactive | outcome [10]: inactive | outcome [20]: inactive | outcome [11]: inactive | outcome [12]: inactive | outcome [13]: inactive | outcome [15]: inactive | outcome [16]: inactive | Potency [17]: inactive | Potency [18]: inactive

CC#Cc1cc(C)nc(Nc2ccccc2)n1
Potency [1]: inactive | outcome [2]: inactive | Potency [3]: inactive | Potency [4]: inactive | Potency [5]: inactive | Potency [6]: 27.3 µM (active) | outcome [7]: inactive | outcome [8]: inactive | outcome [19]: inactive | outcome [9]: inactive | outcome [10]: inactive | outcome [20]: inactive | outcome [11]: inactive | outcome [12]: inactive | outcome [13]: inactive | outcome [14]: inactive | outcome [15]: inactive | outcome [16]: inactive | Potency [17]: inactive

COc1cc(CC(C)N)cc(OC)c1OC (stereo not given)
Potency [1]: inactive | outcome [2]: inactive | Potency [3]: inactive | Potency [4]: inactive | Potency [5]: inactive | Potency [6]: inactive | outcome [7]: inactive | outcome [8]: inactive | outcome [19]: inactive | outcome [9]: inactive | outcome [10]: inactive | outcome [20]: inactive | outcome [11]: inactive | outcome [12]: inactive | outcome [13]: inactive | outcome [15]: inactive | outcome [16]: inactive | Potency [17]: inactive

CCC1(c2ccccc2)CCC(=O)NC1=O (stereo not given)
Potency [1]: inactive | outcome [2]: inactive | Potency [3]: inactive | Potency [4]: inactive | Potency [5]: inactive | Potency [6]: inactive | outcome [7]: inactive | outcome [8]: inactive | outcome [19]: inactive | outcome [9]: inactive | outcome [10]: inactive | outcome [20]: inactive | outcome [11]: inactive | outcome [12]: inactive | outcome [13]: inactive | outcome [14]: inactive | outcome [15]: inactive | outcome [16]: inactive

Cc1ccc2c(c1)C1CN(C)CCC1N2 (stereo not given)
Potency [1]: inactive | outcome [2]: inactive | Potency [3]: inactive | Potency [4]: inactive | Potency [5]: inactive | Potency [6]: inactive | outcome [7]: inactive | outcome [8]: inactive | outcome [19]: inactive | outcome [9]: inactive | outcome [10]: inactive | outcome [20]: inactive | outcome [11]: inactive | outcome [12]: inactive | outcome [14]: inactive | outcome [15]: inactive | outcome [16]: inactive | Potency [17]: inactive

Clc1nc(Cl)nc(Nc2ccccc2Cl)n1
Potency [1]: inactive | outcome [2]: inactive | Potency [3]: inactive | Potency [4]: inactive | Potency [5]: inactive | Potency [6]: inactive | outcome [7]: inactive | outcome [8]: inactive | outcome [9]: inactive | outcome [10]: inactive | outcome [11]: inactive | outcome [12]: inactive | outcome [15]: inactive | outcome [16]: inactive | Potency [17]: inactive | Potency [18]: inactive

CC(Cc1ccccc1)NCCn1cnc2c1c(=O)n(C)c(=O)n2C (stereo not given)
Potency [1]: inactive | outcome [2]: inactive | Potency [3]: inactive | Potency [4]: inactive | Potency [5]: inactive | Potency [6]: inactive | outcome [7]: inactive | outcome [19]: inactive | outcome [9]: inactive | outcome [10]: inactive | outcome [12]: inactive | outcome [13]: inactive | outcome [14]: inactive | outcome [15]: inactive | outcome [16]: inactive | Potency [17]: inactive | Potency [18]: inactive

CC1=C2[C@H]3OC(=O)[C@@H](C)[C@@H]3CC[C@@]2(C)C=CC1=O
Potency [1]: inactive | outcome [2]: inactive | Potency [3]: inactive | Potency [4]: inactive | Potency [5]: inactive | Potency [6]: inactive | outcome [7]: inactive | outcome [8]: inactive | outcome [9]: inactive | outcome [10]: inactive | outcome [20]: inactive | outcome [11]: inactive | outcome [12]: inactive | outcome [13]: inactive | outcome [14]: inactive | outcome [15]: inactive | outcome [16]: inactive | Potency [17]: inactive

ClCC1CO1 (stereo not given)
Potency [1]: inactive | outcome [2]: inactive | Potency [3]: inactive | Potency [4]: inactive | Potency [5]: inactive | Potency [6]: inactive | outcome [7]: inactive | outcome [8]: inactive | outcome [19]: inactive | outcome [9]: inactive | outcome [10]: inactive | outcome [20]: inactive | outcome [11]: inactive | outcome [12]: inactive | outcome [13]: inactive | outcome [14]: inactive | outcome [15]: inactive | outcome [16]: inactive | Potency [17]: inactive

COC1=CC(=O)O[C@@H](/C=C/c2ccccc2)C1
Potency [1]: inactive | outcome [2]: inactive | Potency [3]: inactive | Potency [4]: inactive | Potency [5]: inactive | Potency [6]: inactive | outcome [7]: inactive | outcome [19]: inactive | outcome [9]: inactive | outcome [10]: inactive | outcome [11]: inactive | outcome [12]: inactive | outcome [13]: inactive | outcome [14]: inactive | outcome [15]: inactive | outcome [16]: inactive | Potency [17]: inactive | Potency [18]: inactive

CCCOc1nn(C(=O)NS(=O)(=O)c2ccccc2C(=O)OC)c(=O)n1C
Potency [1]: inactive | outcome [2]: inactive | Potency [3]: inactive | Potency [4]: inactive | Potency [5]: inactive | Potency [6]: inactive | outcome [7]: inactive | outcome [8]: inactive | outcome [19]: inactive | outcome [9]: inactive | outcome [10]: inactive | outcome [20]: inactive | outcome [11]: inactive | outcome [12]: inactive | outcome [13]: inactive | outcome [14]: inactive | outcome [15]: inactive | outcome [16]: inactive | Potency [17]: inactive | Potency [18]: inactive

O=C(Cl)OCc1ccccc1
Potency [1]: inactive | outcome [2]: inactive | Potency [3]: inactive | Potency [4]: inactive | Potency [5]: inactive | Potency [6]: inactive | outcome [7]: inactive | outcome [8]: inactive | outcome [19]: inactive | outcome [9]: inactive | outcome [10]: inactive | outcome [20]: inactive | outcome [11]: inactive | outcome [12]: inactive | outcome [13]: inactive | outcome [14]: inactive | outcome [15]: inactive | outcome [16]: inactive | Potency [17]: inactive | Potency [18]: inactive

CCOC(=O)NC(C)(C)Cc1ccc(Cl)cc1
Potency [1]: inactive | outcome [2]: inactive | Potency [3]: inactive | Potency [4]: inactive | Potency [5]: inactive | Potency [6]: inactive | outcome [7]: inactive | outcome [8]: inactive | outcome [19]: inactive | outcome [9]: inactive | outcome [10]: inactive | outcome [11]: inactive | outcome [12]: inactive | outcome [13]: inactive | outcome [14]: inactive | outcome [15]: inactive | outcome [16]: inactive | Potency [17]: inactive | Potency [18]: inactive
